Screening results deposited in PubChem BioAssay by National Center for Advancing Translational Sciences (NCATS).
APEX1 inh: inhibitors of human APE1 endonuclease; P27695; recombinant APE1, TAMRA/BHQ-2 abasic DNA cleavage fluorescence; Potency, µM (doses to about 65.8 µM), usual class: inhibitors; 0.35% of 350,000 active; AID 2517; also: nearly all actives have a fitted effect of over 55% in size
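Activity was derived from the fluorescence gain between first and third kinetic reads (60 s intervals, ex 525/em 598 nm) after 50 nM THF-abasic TAMRA/BHQ-2 duplex was added to 0.75 nM APE1 preincubated 15 min with compound.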
FEN1 inh: human FEN1 inhibition; Recombinant FEN1 flap cleavage, fluorescence, 15 min; Potency, µM (series often up to 114 µM), most hits filed as inhibitors; 0.35% of 390,000 active; also: nearly all actives have a fitted effect of over 65% in size
Target sequence (P39748 whole entry, looked up): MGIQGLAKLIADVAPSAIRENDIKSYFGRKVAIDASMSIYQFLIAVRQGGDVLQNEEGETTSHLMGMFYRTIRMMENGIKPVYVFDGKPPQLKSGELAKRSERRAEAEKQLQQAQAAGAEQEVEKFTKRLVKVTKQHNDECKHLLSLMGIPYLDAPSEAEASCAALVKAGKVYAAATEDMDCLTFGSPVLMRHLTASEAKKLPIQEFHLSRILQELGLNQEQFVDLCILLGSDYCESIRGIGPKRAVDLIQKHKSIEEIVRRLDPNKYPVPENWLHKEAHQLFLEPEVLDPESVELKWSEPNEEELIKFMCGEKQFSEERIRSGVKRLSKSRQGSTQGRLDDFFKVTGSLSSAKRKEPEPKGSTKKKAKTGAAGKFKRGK
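In this screen, 50 nM flap DNA substrate was added to 10 nM FEN1 pretreated with compound for 15 min at room temperature; cleavage was followed with reads at 0 and 15 min, and Hill fitting gave concentration–response parameters.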
Tb PGK inh: blocks T. brucei phosphoglycerate kinase | P07378 | PGK/GAPDH coupled, Kinase-Glo luminescence, 60 min | Potency, µM (top dose mostly 57.5 µM), actives largely listed as inhibitors | 0.043% of 380,000 active | AID 602233; also: nearly all actives have a fitted effect of over 60% in size
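Recombinant glycosomal PGK reaction used 1,3-bisphosphoglycerate generated in-well by GAPDH (100nM final) in 100mM TEA pH 7.6, 5mM MgCl2, 0.01% Tween-20. After 60 minutes at room temperature, ATP was read by Kinase-Glo Plus luminescence end-point.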
RECQ1 helicase: blocks DNA unwinding by human RECQ1; Potency, µM (top dose mostly 57.3 µM), actives largely listed as inhibitors; 0.54% of 240,000 active; P46063; RECQ1 DNA unwinding, red fluorescence kinetic read; also: nearly all actives have a fitted effect of over 30% in size
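RECQ1T1 50 nM; forked duplex (20 bp + 30-nt ss tails) 200 nM, ATP 2 mM final; pH 8.0, 2 mM MgCl2, 2.5 ug/ml poly(dI-dC); 15 min compound preincubation; discontinuous kinetic read over 2 h at RT.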
BLM inh: blocks DNA unwinding by human BLM helicase. P54132. recombinant BLM DNA unwinding, fluorescence dequenching. Potency, µM (doses to about 56.1 µM), actives largely listed as inhibitors. 0.2% of 350,000 active; also: nearly all actives have a fitted effect of over 35% in size
Numbers stand for hits; ! = a repeat was not active; [ ] = dose if it differs, or a comment. Rows were chosen to be rich in hits. Some 0.74% of all compounds tested hit in one or more screens of this group. Calls follow the shape of the dose curve; as a rule, active = well fitted curve in the direction sought with a large enough effect; inconclusive = small, poorly fitted or top-dose-only effect, or another doubt; inactive = no such curve, though single readings can be large; an effect the other way counts as inactive or inconclusive.

Cc1ccc2oc(C(=O)Nc3sc4c(c3C(=O)NCC3CCCO3)CCC4)cc(=O)c2c1 (stereo not given) was read as FEN1 inh inactive, Tb PGK inh inactive and BLM inh inactive.
CCC1=NN2C(=N)/C(=C\c3cccn3-c3ccc(Br)cc3)C(=O)N=C2S1 was read as APEX1 inh inactive, FEN1 inh 16µM, Tb PGK inh inactive, RECQ1 helicase inactive and BLM inh inactive.
Screening CC(/C=C/c1ccco1)=N\NC(=O)c1cc(C)[nH]n1 returned APEX1 inh inactive, FEN1 inh inactive, Tb PGK inh inactive, RECQ1 helicase 32µM and BLM inh inactive.
`Cc1nc(NC(=O)c2ccccc2)sc1-c1csc(Nc2ccc(C(=O)O)cc2)n1` gave APEX1 inh inactive, FEN1 inh 35µM, Tb PGK inh inconclusive, RECQ1 helicase inactive and BLM inh inactive.
For CC(=O)c1ccc(NC(=O)CSc2nnc(-c3ccco3)c(-c3ccco3)n2)cc1 the results were APEX1 inh inactive, FEN1 inh 32µM, Tb PGK inh inactive, RECQ1 helicase inactive and BLM inh 7.9µM.
CNC(=O)c1ccc2nc(-c3ccco3)c(-c3ccco3)nc2c1 was read as FEN1 inh 6.3µM.
COC(=O)CSc1nnc(SCc2ccc(Cl)cc2)s1 was read as APEX1 inh inactive, FEN1 inh inactive, Tb PGK inh inactive, RECQ1 helicase inactive and BLM inh inactive.
For CN(C)c1ccc(C(=C2C=CC(=[N+](C)C)C=C2)c2c(O)c(S(=O)(=O)[O-])cc3cc(S(=O)(=O)O)ccc23)cc1 the results were FEN1 inh 45µM and BLM inh inactive.
O=C1c2ccccc2C(=O)c2c1cccc2-n1nnc2ccccc21 was read as APEX1 inh inactive, FEN1 inh inactive, Tb PGK inh inactive, RECQ1 helicase inactive and BLM inh inactive.
`CCCN(C(=O)c1cc(CC)c(C)s1)c1c(N)n(Cc2ccccc2)c(=O)[nH]c1=O` gave APEX1 inh inactive, FEN1 inh inactive and Tb PGK inh inactive.
Screening Cc1nn(-c2ccccc2)c2sc(C(=O)NCCN3CCOCC3)cc12 returned APEX1 inh inactive, FEN1 inh inactive, Tb PGK inh inactive, RECQ1 helicase inactive and BLM inh inactive.
For COc1cc(C(=O)NC2CCN(C)CC2)ccc1Nc1ncc2c(n1)N(CCc1ccccc1)CCC(=O)N2C the results were FEN1 inh 50µM and Tb PGK inh inactive.
Screening CCN(CC)c1ccc(/C=C2\C(=O)c3ccc(C(=O)O)cc3C2=O)cc1 returned APEX1 inh inconclusive, FEN1 inh 40µM, Tb PGK inh inactive, RECQ1 helicase inactive and BLM inh inactive.
CCCn1c(CCl)nc2cc(S(=O)(=O)N3CCOCC3)ccc21 was read as APEX1 inh inactive, FEN1 inh inactive and Tb PGK inh inactive.
Screening Cc1ccc(C)c(CN2CCC(CNC(=O)c3cc4ccc5cccnc5c4[nH]3)CC2)c1 returned FEN1 inh inactive, Tb PGK inh inactive and BLM inh inactive.
O=C(NC1CCCCC1)c1cc(-c2ccco2)on1 was read as APEX1 inh inactive, FEN1 inh inactive, Tb PGK inh inactive, RECQ1 helicase inactive and BLM inh inactive.
`CN(C)c1ccc(C(=C2C=CC(=[N+](C)C)C=C2)c2ccc(N(C)C)cc2)cc1` gave APEX1 inh inconclusive, FEN1 inh 40µM, RECQ1 helicase 10µM and BLM inh 22µM!.
c1ccc2nc(-c3cc4ccccc4s3)ccc2c1 was read as FEN1 inh inactive.
Screening O=C(CCN1CCN(c2ccccc2)CC1)N/N=C/c1ccc(O)c(O)c1O returned APEX1 inh inactive, FEN1 inh 28µM, Tb PGK inh inactive, RECQ1 helicase inactive and BLM inh 11µM.
For O=C(NCCC1=CCCCC1)c1cccc2c1C(=O)N(C1CCCCC1)C2 the results were APEX1 inh inactive, FEN1 inh inactive, Tb PGK inh inactive, RECQ1 helicase inactive and BLM inh inactive.
CCCCC(=O)N1C(C)CCC1C (stereo not given) was read as Tb PGK inh inactive.
Screening CCOc1ccc(NC(=O)CSc2nc(-c3ccc(F)cc3)cc(C(F)(F)F)c2C#N)cc1 returned FEN1 inh inactive, Tb PGK inh inactive and BLM inh inactive.
Cc1cccn2c(=O)c3cc(C(=O)NCc4ccco4)c(=N)n(C4CCCCC4)c3nc12 was read as APEX1 inh 17µM, FEN1 inh inactive, Tb PGK inh inactive and BLM inh inactive.
CC(C)OC(=O)CSc1nc(-c2ccc(F)cc2)nc2ccc(F)cc12 was read as APEX1 inh inactive, FEN1 inh inactive, Tb PGK inh inactive, RECQ1 helicase inactive and BLM inh inactive.
Screening CCOC(=O)c1cc2c(=O)n3ccccc3nc2n(Cc2ccco2)c1=NC(=O)c1ccc(Br)cc1 returned FEN1 inh 35µM, Tb PGK inh inactive and BLM inh inactive.
For CC1(C)CC(=O)C(C(C2=C(O)CC(C)(C)CC2=O)c2ccc(O)c([N+](=O)[O-])c2)=C(O)C1 the results were APEX1 inh inactive, FEN1 inh 79µM, Tb PGK inh inactive, RECQ1 helicase inactive and BLM inh inactive.
For Cc1ccc(-c2csc(NC(=O)CCNC(=O)c3ccco3)n2)cc1 the results were APEX1 inh inactive, FEN1 inh inactive, Tb PGK inh inactive, RECQ1 helicase inactive and BLM inh inactive.
`CC(Oc1cccc(Cl)c1)C(=O)N1CCN(c2ncccn2)CC1` (stereo not given) gave APEX1 inh inactive, FEN1 inh inactive and Tb PGK inh inactive.
`CCc1ccc(NS(=O)(=O)c2cc3c(cc2C)n(C)c(=O)c(=O)n3C)cc1` gave APEX1 inh inactive, FEN1 inh inactive, Tb PGK inh inactive and BLM inh inactive.
Screening Nc1[nH]n2c(=O)cc(-c3ccccc3)nc2c1N=Nc1ccc(S(N)(=O)=O)cc1 returned APEX1 inh 8.9µM, FEN1 inh inactive, Tb PGK inh inactive, RECQ1 helicase inactive and BLM inh inactive.
CCc1nnc(NC(=O)CSc2sc3c(O)cc(=O)[nH]c3c2C#N)s1 was read as APEX1 inh inactive[12.4 µM], FEN1 inh 4.5µM, Tb PGK inh inconclusive and BLM inh 18µM.
For CC(CCC(=O)O)(c1ccc(O)cc1)c1ccc(O)cc1 the results were APEX1 inh inactive, FEN1 inh inactive, Tb PGK inh inactive and RECQ1 helicase inactive.
